The values below come from PubChem BioAssay (NCI).

“And” between values parts separate entries of the source, which are not always exact repeats. Identical values can stand only once. Compounds without any hit were thinned out: in the full panel of roughly 83,000, 20% have a hit.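 Results are percent growth after 48 hours of single-concentration exposure. 100 means growth as in untreated cells, lower positive values show inhibition; negative values down to -100 show cell death.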 A number with no mark means an inactive call. The source made the active and inactive calls.

One assay concerns OVCAR-3 ovarian. Nature of the assay: NCI-60 one-dose screen, 48 h (100 = growth as untreated, 0 = no growth, -100 = all killed). The settings on record: 0.01 µM. How it is done:
Growth inhibition of the OVCAR-3 human tumor cell line is measured as a screen for anti-cancer activity. Cells are grown in 96 well plates and exposed to the test compound for 48 hours. Compounds are tested at a single concentration, which is 10^-5 M for most compounds. The reported endpoint is percent growth (GI% or GIPRCNT), where numbers from 0 - 100% represent growth inhibition, and numbers from -100% - 0 represent cell death. For example, a value of 40 represents 60% growth inhibition. A value of 0 means no net growth occurred over the course of the experiment. A value of -40 indicates 40% of cells at the beginning of the experiment died by the end of the experiment. A value of -100 means all cells are dead at the end of the experiment.
NCI-60 Human Tumor Cell Lines Screen was performed using the standard one-dose NCI protocol, which is described in more detail at https://dtp.cancer.gov/discovery_development/nci-60/default.htm.
Compounds with GIPRCNT values below 10 were considered active. Activity score was based on GIPRCNT using the following formula: […]
Score is 0 for GIPRCNT values of 100 or above, 50 for GIPRCNT values of 0, and 100 for GIPRCNT values of -100.
`CC(=O)O[C@H]1C(=O)[C@@]2(C)[C@H]([C@H](OC(=O)c3ccccc3)[C@]3(O)C[C@H](OC(=O)[C@H](O)[C@@H](NC(=O)c4ccccc4)c4ccccc4)C(C)=C1C3(C)C)[C@]1(OC(C)=O)CO[C@@H]1C[C@@H]2O`: the growth was -6.94% (active).

The same assay, now with this note: 2.5 µM.
In the case of `CC(=O)O[C@H]1C(=O)[C@@]2(C)[C@H]([C@H](OC(=O)c3ccccc3)[C@]3(O)C[C@H](OC(=O)[C@H](O)[C@@H](NC(=O)c4ccccc4)c4ccccc4)C(C)=C1C3(C)C)[C@]1(OC(C)=O)CO[C@@H]1C[C@@H]2O`, the growth is -5.62% (active).

Still in this assay, the particulars now being: 5 µM.
For `CC(=O)O[C@H]1C(=O)[C@@]2(C)[C@H]([C@H](OC(=O)c3ccccc3)[C@]3(O)C[C@H](OC(=O)[C@H](O)[C@@H](NC(=O)c4ccccc4)c4ccccc4)C(C)=C1C3(C)C)[C@]1(OC(C)=O)CO[C@@H]1C[C@@H]2O`, the growth was -2.89% (active).

Still in this assay, the particulars now being: 10 µM.
With `O=C1C=CC(=O)N1c1ccc(N2C(=O)C=CC2=O)cc1`, the growth is 103%.

Take `O=Nc1ccc(Nc2ccccc2)cc1`: the growth is 49.4%.

Take `ClCCn1c(CCl)nc2ccc(Cl)cc21`: the growth was -89.6% (active).

On to `O=C1c2cccc3cc([N+](=O)[O-])cc(c23)C(=O)N1CCN1CCCC1`, for which the growth is -16.8% (active).

Take `N#CC(=C1C=CC(=NO)C=C1)c1ccccc1`: the growth is -26.8% (active).

Regarding `CCC(C)(c1ccc(O)c(C)c1)c1ccc(O)c(C)c1`, the growth was 102%.

On to `S=P(N1CC1)(N1CC1)N1CC1`, for which the growth was 118% and 106%.

As for `S=C1SCN(CCc2ccccc2)CN1CCc1ccccc1`, the growth is 116%.

For `Cc1cc(C)c(N2C(=O)CC(Sc3ccccc3N)C2=O)c(C)c1` (stereo not given), the growth is 71.1%.

For the compound `CC(=O)O[C@H]1C(=O)[C@@]2(C)[C@H]([C@H](OC(=O)c3ccccc3)[C@]3(O)C[C@H](OC(=O)[C@H](O)[C@@H](NC(=O)c4ccccc4)c4ccccc4)C(C)=C1C3(C)C)[C@]1(OC(C)=O)CO[C@@H]1C[C@@H]2O`, the growth was 0.613% (active) and 0.903% (active).

Consider `O=C1c2ccccc2CCC1(Br)Br`, for which the growth was -69.6% (active).

As for `Nc1nc(N)c2cc(Sc3ccc4ccccc4c3)ccc2n1`, the growth is 38.8%.

On to `CC[C@@]1(OC(=O)CN(C)C)C(=O)OCc2c1cc1n(c2=O)Cc2cc3c(N)cccc3nc2-1`, for which the growth is -34.2% (active).

As for `CN(C)CCNc1cccc2sc3ccc(O)cc3c(=O)c12`, the growth was 41.8%.

On to `O=[N+]([O-])c1cc(S(=O)(=O)Nc2ccccc2)ccc1Cl`, for which the growth is 106%.

Consider `O=c1[nH]cc(/C=N\Nc2ccccc2)c(=O)[nH]1`, for which the growth was 81.2%.

Consider `CCOC(=O)[C@]1(Br)CC[C@@]1(Br)C(=O)OCC`, for which the growth was 133%.

Consider `CN(C)c1ccc(/C=C/c2ccnc3ccccc23)cc1N`, for which the growth is 70.7%.

`COc1cc(N)ccc1Nc1c2ccccc2nc2ccccc12`: the growth was 80.6%.

With `CC1CCC2(C(=O)O)CCC3(C)C(=CCC4C5(C)CC(O)C(O)C(C)(CO)C5C(O)CC43C)C2C1C` (stereo not given), the growth was 118%.

Regarding `COc1cccc(C(c2cc3c(cc2O)OCO3)N2CCOCC2)c1OC` (stereo not given), the growth was 111%.

`CN(CC(=O)O)c1ccc(/C=C/c2ccnc3ccccc23)cc1`: the growth was 90.4%.

Regarding `COc1ccc2c(c1)[nH]c1c(/C=C/c3ccccc3)nccc12`, the growth is 73.4%.

Take `O=C(CNS(=O)(=O)Cc1ccccc1)NNc1ccccc1`: the growth is 86.8%.

For `O=C(NC(=S)Nc1ccccn1)c1ccccc1`, the growth was 98%.

As for `Cn1ncc2cc3c(Nc4ccc(Cl)cc4)cccc3nc21`, the growth was 94.1%.

With `Cn1c2nc3ccccc3c-2nc2ccccc21`, the growth is 99.2% and 93.3%.

Take `Cc1cc(N=C2C=CC(=[N+](C)C)C=C2)c(N)cc1N`: the growth was 16.5%.

As for `O=S(=O)(c1cc(Cl)ccc1O)c1cc(Cl)ccc1O`, the growth was 78%.

With `Cc1cc(O)c2c(c1O)C(=O)C13C(=C2O)C(=O)C2C(O)C1C1C(O)C3C(=O)C3=C(O)c4c(O)cc(C)c(O)c4C(=O)C321` (stereo not given), the growth was -39.1% (active).

Consider `COc1ccc(N)c2c1C(=O)c1ccccc1C2=O`, for which the growth is 115%.

Take `NCc1c(O)ccc2ccccc12`: the growth is 99.4%.

As for `Cc1c(-c2ccccc2)[nH]c2ccccc12`, the growth is 105%.

As for `C=C1N(C)c2ccc(Cl)cc2C1(C)C`, the growth is 42.9%.

Regarding `O=C(O)c1ccccc1.[Ag]`, the growth was 113%.

For the compound `COc1ccc2oc(-c3ccc(Cl)cc3)c(N3CCN(C)CC3)c2c1`, the growth is 1.93% (active).

The assay is the same for the next values; noted with them: 100 µM.
As for `S=P(N1CC1)(N1CC1)N1CC1`, the growth was 69.8%.
